Results on 38 compounds are retold here after PubChem BioAssay (NCI).

SMILES strings stand for the structures. The panel holds about 79,000 compounds, 15% with a hit somewhere; the sample as a whole holds those more often. Values without a mark were called inactive. Active and inactive are the calls of the source. No stated cut-off is given here; in the data, active means growth inhibition above about 70%; inactive means the rest.

A short description of assay [1]: NCI Yeast Anticancer Drug Screen. Data for the rad50 strain (AID 155).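 Further: 0% = growth of vehicle-only cultures of the same strain.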 The following applies: S. cerevisiae rad50 strain growth inhibition; at 50.0 µM; active compounds read high. Summed up: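 Growth of the mutant yeast was measured after compound exposure and referenced to vehicle-treated cultures.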
The nature of assay [2]: NCI Yeast Anticancer Drug Screen. Data for the mec2-1 strain (AID 157). The following applies: S. cerevisiae mec2-1 strain, at 50.0 µM, active compounds read high. The method, boiled down:
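Each compound was tested on mec2-1 yeast, a strain altered in DNA damage repair or cell cycle control. Growth inhibition is reported relative to vehicle.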

The nature of assay [3]: NCI Yeast Anticancer Drug Screen. Data for the sgs1 mgt1 strain (AID 161).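 Further: 0% = growth of cultures given vehicle only.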 The following applies: S. cerevisiae sgs1 mgt1 strain, at 50.0 µM, active compounds read high. The method, boiled down:
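Read-out: growth inhibition vs vehicle controls. Cells: mutant yeast strain deficient in DNA damage repair.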

A short description of assay [4]: NCI Yeast Anticancer Drug Screen. Data for the cln2 rad14 strain (AID 165).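 Further: 0% = growth equal to vehicle treated cultures.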 To be noted: S. cerevisiae cln2 rad14 strain, at 50.0 µM, active compounds read high. Summed up: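 Test compounds were added to cln2 rad14 yeast cultures; inhibition of growth was then determined by comparison with vehicle treatment.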
Assay [5] in a line: NCI Yeast Anticancer Drug Screen. Data for the bub3 strain (AID 167). To be noted: S. cerevisiae bub3 mutant strain, at 50.0 µM, active compounds read high. Summed up: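 Whole-cell yeast assay. The mutant strain was incubated with compounds, and growth inhibition was determined by comparison with vehicle-treated cells.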
Assay [6] is described as follows: NCI Yeast Anticancer Drug Screen. Data for the mlh1 rad18 strain (AID 175). To be noted: S. cerevisiae mlh1 rad18 strain growth inhibition; at 50.0 µM; active compounds read high. The method, boiled down: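 Inhibition values reflect reduced growth of mutant yeast versus vehicle-treated controls following compound exposure; the mutations affect DNA damage repair.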

Regarding `O=C(OCCN=C1c2ccccc2CCc2ccccc21)c1ccccc1`, the growth inhibition in assay [1] is -12.2%; in assay [2], -6.45%; in assay [3], 18.9%; in assay [4], 6.8%; in assay [5], 37.3%; in assay [6] it was 0.4%.

With `NS(=O)(=O)c1ccc(NCc2cnc3ccccc3c2)cc1`, the growth inhibition in assay [1] is -4.65%; in assay [2], -22.3%; in assay [3], 12%; in assay [4], -5.25%; in assay [5] it was 4.1%; in assay [6], 27.4%.

`CC(=O)OC1CCC2(C)C(=CC=C3C4CCC(=O)NC4(C)CCC32)C1` (stereo not drawn): the growth inhibition in assay [1] is 19.5%; in assay [2] it was 0.25%; in assay [3], 21.4%; in assay [4], 11.1%; in assay [5], -3.6%; in assay [6], 2.35%.

`COC(=O)C12OCC34C(CC(C(C)=O)C(C)(CC(=O)O)C3C(O)C1O)OC(=O)C(OC(=O)/C=C(\C)C(C)C)C24` (stereo not drawn): the growth inhibition is 10% in assay [1]; 21.3% in assay [2]; 0.15% in assay [3]; 9% in assay [4]; 7.6% in assay [5]; 6.95% in assay [6].

For the compound `CCC1CN2C(=N1)c1ccccc1-c1cc([N+](=O)[O-])ccc12` (stereo not drawn), the growth inhibition in assay [1] is 94% (active); in assay [2] it was 43%; in assay [3] it was -20.2%; in assay [4], 51.3%; in assay [5] it was 54%; in assay [6], 94.2% (active).

As to `Nc1ccc2ccccc2c1S(=O)(=O)O`, the growth inhibition in assay [1] was 16.1%; in assay [2], -6.4%; in assay [3] it was 15%; in assay [4], 4.65%; in assay [5], -2.4%; in assay [6] it was -27%.

As for `CN(C)C1CS(=O)(=O)C1c1ccccc1` (stereo not drawn), the growth inhibition is 19.6% in assay [1]; 9% in assay [2]; 7.1% in assay [3]; -19.5% in assay [4]; 8.3% in assay [5]; 1.45% in assay [6].

As to `CC1C=CC(C(N)C(=O)O)O1` (stereo not drawn), the growth inhibition in assay [1] was -9.9%; in assay [2], -17.6%; in assay [3] it was -13.1%; in assay [4], -0.7%; in assay [5], -5.35%; in assay [6], -9.85%.

For `CCCCC(CC)CCC(C)=O` (stereo not drawn), the growth inhibition in assay [1] was 5.8%; in assay [2] it was -0.8%; in assay [3], 0.35%; in assay [4], 3.3%; in assay [5], 1.75%; in assay [6] it was -0.9%.

Turning to `CSC(=O)Oc1ccc([N+](=O)[O-])cc1`, the growth inhibition in assay [1] was 6.25%; in assay [2] it was 1.55%; in assay [3], -6.7%; in assay [4], -38.3%; in assay [5], 12.5%; in assay [6] it was -2.9%.

On to `O=c1cc(-c2ccccc2)[nH]c2nccn12`, for which the growth inhibition in assay [1] is -55%; in assay [2], -27.1%; in assay [3], -53.1%; in assay [4], -57.5%; in assay [5], 5.85%; in assay [6] it was -58.7%.

Turning to `COc1cc(C(=O)C(C)Br)cc(OC)c1OC` (stereo not drawn), the growth inhibition in assay [1] was 3.1%; in assay [2] it was 46.1%; in assay [3] it was 64.9%; in assay [4] it was -23%; in assay [5] it was 68.2%; in assay [6], 62.4%.

Consider `O=C1C(=O)c2ccccc2C(O)=C1Br`, for which the growth inhibition was 27.9% in assay [1]; 39.4% in assay [2]; 49.4% in assay [3]; -61% in assay [4]; 28.4% in assay [5]; 29.8% in assay [6].

Take `Cc1ccc(CCCCCOc2ccc(C3=NCCO3)cc2)s1`: the growth inhibition is -2% in assay [1]; 22.2% in assay [2]; 22.4% in assay [3]; -21% in assay [4]; -3% in assay [5]; -4.9% in assay [6].

With `[O-][n+]1cc(N=Nc2ccc(Cl)cc2)nn1-c1ccc(Cl)cc1`, the growth inhibition in assay [1] is -11.6%; in assay [2], -33.8%; in assay [3], -8.5%; in assay [4], 9.85%; in assay [5], -1.1%; in assay [6], -14.3%.

With `ClCC1CCCO1` (stereo not drawn), the growth inhibition was 23.1% in assay [1]; 12.6% in assay [2]; 31.1% in assay [3]; 3.35% in assay [4]; 24.9% in assay [5]; 25.6% in assay [6].

Consider `CCOC(=O)CC/C(C)=N/NC(=O)c1ccc[n+](C)c1`, for which the growth inhibition in assay [1] was -11.8%; in assay [2], -3.65%; in assay [3], -1.95%; in assay [4] it was -29%; in assay [5], -3.05%; in assay [6], 2.65%.

Turning to `CCC(C)N(C(C)=O)C(C)CC` (stereo not drawn), the growth inhibition was -4.15% in assay [1]; -17.2% in assay [2]; -13.4% in assay [3]; 15.2% in assay [4]; 2% in assay [5]; 1.85% in assay [6].

On to `O=C(c1ccc(F)cc1)c1ccc2ccccc2c1`, for which the growth inhibition in assay [1] is 8.75%; in assay [2], -1.3%; in assay [3], -3.35%; in assay [4], 10.7%; in assay [5] it was 2%; in assay [6] it was 5%.

With `COC(=O)c1nnn(-c2cccc(Cl)c2)c1N`, the growth inhibition in assay [1] was 3.7%; in assay [2], -6.1%; in assay [3], -0.25%; in assay [4] it was 15.7%; in assay [5], -26.9%; in assay [6], 20.4%.

Regarding `CC(C)(C)C(OC(=O)Cc1ccccc1)c1ccc2c(c1)OCO2` (stereo not drawn), the growth inhibition in assay [1] is -9.05%; in assay [2], -2.7%; in assay [3] it was 2%; in assay [4], -3.25%; in assay [5] it was 51.4%; in assay [6] it was -12.1%.

Regarding `O=C(Nc1ccccc1O)c1ccc([N+](=O)[O-])cc1`, the growth inhibition in assay [1] was 2.2%; in assay [2], 34.4%; in assay [3], -4.4%; in assay [4] it was -15.6%; in assay [5], 20.4%; in assay [6] it was 19.1%.

In the case of `c1ccc([P+](Cc2ccc(C[P+](c3ccccc3)(c3ccccc3)c3ccccc3)cc2)(c2ccccc2)c2ccccc2)cc1`, the growth inhibition in assay [1] is 48.2%; in assay [2], 35.6%; in assay [3], 29.4%; in assay [4], 40.5%; in assay [5] it was 47.9%; in assay [6], 37.5%.

Take `Cc1nc(N)nc(C)c1Cl`: the growth inhibition in assay [1] is -2.15%; in assay [2] it was 3.4%; in assay [3] it was 3.85%; in assay [4] it was 5.2%; in assay [5], -5.9%; in assay [6] it was -1.85%.

For the compound `N#CC(=C1c2ccccc2-c2ccccc21)c1ccccc1`, the growth inhibition in assay [1] is -14.2%; in assay [2], 7.1%; in assay [3], -2.35%; in assay [4], -2.65%; in assay [5] it was 2.75%; in assay [6], -20.5%.

Regarding `CCN(CC)CCNc1nc(N)c(C#N)c(C#N)c1C#N`, the growth inhibition in assay [1] is 5.8%; in assay [2], -14.4%; in assay [3], -4.55%; in assay [4] it was 9%; in assay [5], -8.3%; in assay [6], 1.45%.

`Cn1/c(=N\N=C2\C=C3CCCCC3(C)CC2)sc2ccccc21` (stereo not drawn): the growth inhibition in assay [1] is 12.7%; in assay [2], 12.2%; in assay [3] it was 22.9%; in assay [4] it was 33.2%; in assay [5] it was -8.8%; in assay [6], 47.1%.

For `COC(=O)c1nc(=S)[nH]c(C(=O)OC)c1C(=O)c1ccccc1O`, the growth inhibition in assay [1] is 21.9%; in assay [2], 11.9%; in assay [3], 14.1%; in assay [4], 3.4%; in assay [5] it was 29.1%; in assay [6], 30%.

In the case of `CCC1CCC(=O)NC1=O` (stereo not drawn), the growth inhibition in assay [1] is -10.3%; in assay [2] it was -1.15%; in assay [3] it was 11.7%; in assay [4] it was -7.75%; in assay [5], -9.6%; in assay [6] it was 1.5%.

As for `COc1cc(OC)c([N+](=O)[O-])cc1/C=C/C(=O)O`, the growth inhibition in assay [1] was -5.25%; in assay [2], -3.35%; in assay [3], 8%; in assay [4] it was 6.15%; in assay [5], 9.95%; in assay [6] it was 4.05%.

For `CCOC(=O)CC(C)C(C(=O)OCC)C(=O)OCC` (stereo not drawn), the growth inhibition in assay [1] was 1.05%; in assay [2], 6.15%; in assay [3], -9.15%; in assay [4], 4.15%; in assay [5], 23.6%; in assay [6] it was 14%.

`S=C(NCCNC(=S)SCc1c(Cl)c(Cl)c(Cl)c(Cl)c1Cl)SCc1c(Cl)c(Cl)c(Cl)c(Cl)c1Cl`: the growth inhibition in assay [1] is 48.1%; in assay [2], 14.3%; in assay [3], 24.6%; in assay [4], -8.85%; in assay [5] it was -0.7%; in assay [6], 59.8%.

`O=C1OC(c2ccc(Cl)cc2)=N/C1=C\c1ccc(Cl)c(Cl)c1`: the growth inhibition is 35.7% in assay [1]; 19.1% in assay [2]; 59.4% in assay [3]; 19.2% in assay [4]; 38.5% in assay [5]; 31.7% in assay [6].

As for `CCC1(CC)C(=O)N(C(=O)c2ccc(Cl)cc2)N(C(=O)c2ccccc2Cl)C1=O`, the growth inhibition in assay [1] is 22.3%; in assay [2], 23.8%; in assay [3] it was 5.8%; in assay [4] it was 41.8%; in assay [5] it was 49.2%; in assay [6] it was -53.5%.

Consider `Cc1cc(N=Nc2ccc(C(=O)O)cc2)c(N)cc1N`, for which the growth inhibition in assay [1] is -34.5%; in assay [2] it was -5.55%; in assay [3], -7.1%; in assay [4], -21.4%; in assay [5] it was 9.7%; in assay [6], -7.5%.

As for `O=c1[nH]c(=O)n(COC(CO)CO)cc1-c1ccccc1`, the growth inhibition was -24.4% in assay [1]; -31.8% in assay [2]; 2.65% in assay [3]; -4.15% in assay [4]; -18.4% in assay [5]; -19.9% in assay [6].

`COC(=O)c1nnn(-c2cc(Cl)ccc2Cl)c1C(=O)c1ccc(OC)cc1`: the growth inhibition is -13.1% in assay [1]; 3.8% in assay [2]; -12.7% in assay [3]; 53.7% in assay [4]; 37.4% in assay [5]; -3.25% in assay [6].

For the compound `O=C(c1ccc2c(c1)OCO2)C(O)c1ccc(Cl)cc1` (stereo not drawn), the growth inhibition in assay [1] was 2.85%; in assay [2] it was 3.9%; in assay [3] it was 1.85%; in assay [4], -16.1%; in assay [5], -4.75%; in assay [6] it was 5%.
